Results filed as inconclusive are left out. A number with no mark means an inactive call. Activity calls are given as the source filed them. Unless noted, the call rests on the fitted dose curve.
Target: Cytochrome P450 2C19 (Homo sapiens) (UniProt P33261)
Assay: qHTS Assay for Inhibitors and Substrates of Cytochrome P450 2C19 (AID 899; active means well fitted inhibition curve with a large enough effect; further: nearly all actives have a fitted effect of over 60% in size; further: potency means the concentration at half of the fitted maximal effect)
Details: recombinant CYP2C19, luciferin-H EGE luminescence; series mostly up to 57.1 µM
In short: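 Reactions contain 5nM enzyme, 10uM Luciferin-H EGE (KM) and 50mM KPO4; compound preincubates 10 min at 37C, NADPH regeneration starts turnover for 60 min. Luminescence after detection reagent gives activity.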

Cytochrome P450 2C19 (Homo sapiens), sequence (P33261 whole entry, looked up): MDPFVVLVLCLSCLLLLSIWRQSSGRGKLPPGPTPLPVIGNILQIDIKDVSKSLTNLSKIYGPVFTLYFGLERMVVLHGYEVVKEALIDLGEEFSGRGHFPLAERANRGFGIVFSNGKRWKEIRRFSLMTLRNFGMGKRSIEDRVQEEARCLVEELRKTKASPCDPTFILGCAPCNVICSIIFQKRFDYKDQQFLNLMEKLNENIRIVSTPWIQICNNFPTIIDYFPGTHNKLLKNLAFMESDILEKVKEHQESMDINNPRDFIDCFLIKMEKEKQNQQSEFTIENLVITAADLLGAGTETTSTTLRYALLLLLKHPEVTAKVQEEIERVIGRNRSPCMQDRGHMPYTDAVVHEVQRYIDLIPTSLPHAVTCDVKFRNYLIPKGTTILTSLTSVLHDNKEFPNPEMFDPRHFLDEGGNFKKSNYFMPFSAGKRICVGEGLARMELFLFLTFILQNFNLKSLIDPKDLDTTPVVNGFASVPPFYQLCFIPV

Q: Which Potency does the source give for O=S(=O)(c1ccccc1)N1CCC2(CCCN(c3ncccn3)C2)CC1 here?
A: 398 nM (active)

Q: For COc1ccc(NC(=O)N2CCCC3(CCNCC3)C2)cc1, which Potency is on record?
A: inactive

Q: Which Potency does the source give for CC(=O)N1CCC2(CC1)CN(c1ccccc1)C2 here?
A: inactive

Q: For O=C(c1cnccn1)N1CCC2(CCCN(c3ccccc3)C2)CC1, which Potency is on record?
A: 501 nM (active)

Q: For O=C(Oc1ccccc1)N1CCC[C@@]2(CCN(c3ncccn3)C2)C1, which Potency is on record?
A: 2510 nM (active)

Q: With COCC(=O)N1CCC2(CCCN(C(=O)Nc3ccc(OC)cc3)C2)CC1 as the compound, how does the Potency read?
A: inactive

Q: Which Potency does the source give for CN(C)c1ncc2ncc(=O)n(Cc3ccc(F)cc3)c2n1 here?
A: 3160 nM (active)

Q: For O=C(c1ccco1)N1CCC[C@@]2(CCN(c3ccccc3)C2)C1, which Potency is on record?
A: 5010 nM (active)

Tested on: not listed separately
Assay: qHTS Assay for Identification of Small Molecule Agonists for Hypoxia Response Element Signaling Pathway (AID 914; active means well fitted activation curve with a large enough effect in the signal ratio, with a control signal flat, not every such curve was filed as active; the % refers to the signal ratio; further: % of control where 0% means no effect)
Details: ME-180 (cervical carcinoma) HRE-bla reporter, beta-lactamase ratio, CoCl2, 17 h; activation: active compounds read high
In short: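 Positive modulation of EC50 CoCl2-induced hypoxia response element signaling is measured in ME-180 cells with a beta-lactamase reporter. Compounds are titrated, incubation runs 17 hours, and %Activity derives from the blue/green ratio.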

Q: Which activation does the source give for COc1ccc(NC(=O)N2CC3(CCN(C(C)=O)CC3)C2)cc1 here?
A: -8.17%

Q: With O=C(c1csnn1)N1CCC2(CC1)CN(c1ccccc1)C2 as the compound, how does the activation read?
A: -12.1%

Q: For COCC(=O)N1CCC[C@@]2(CCN(C(=O)Nc3cccc(F)c3)C2)C1, which activation is on record?
A: 8.24%

Q: Which activation does the source give for N#Cc1ccc(CN2CCCC3(CCN(C(=O)c4cccc(F)c4)CC3)C2)cc1 here?
A: -15.7%

Q: Which activation does the source give for CC(C)NC(=O)N1CCCC2(CCN(C(=O)c3cc(C(F)(F)F)cc(C(F)(F)F)c3)CC2)C1 here?
A: -9.04%

Q: With N#Cc1cccc(NC(=O)N2CCC3(CC2)CCN(C(=O)c2csnn2)CC3)c1 as the compound, how does the activation read?
A: -0.636%

Q: For COCC(=O)N1CCC[C@@]2(CCN(Cc3ccccc3OC)C2)C1, which activation is on record?
A: -5.2%

Q: For CC(C)NC(=O)N1CC[C@@]2(CCCN(C(=O)c3cc(C(F)(F)F)cc(C(F)(F)F)c3)C2)C1, which activation is on record?
A: -1.12%

Q: With O=C(Nc1cccc(F)c1)N1CC[C@@]2(CCCNC2)C1 as the compound, how does the activation read?
A: 0.832%

Q: Which activation does the source give for O=C(c1csnn1)N1CCC[C@@]2(CCN(Cc3nccs3)C2)C1 here?
A: -0.307%

Q: Which activation does the source give for O=C(c1csnn1)N1CCC2(CC1)CCN(c1ccccc1)CC2 here?
A: -15.4%

Q: With CC(C)CN1CC[C@@]2(CCCN(C(=O)c3cnccn3)C2)C1 as the compound, how does the activation read?
A: -0.465%

Tested on: not listed separately
Assay: qHTS Assay for Lipid Storage Modulators (AID 1519); further: on the % scale 0 is the no-effect control and ±100 the full control effect
Details: Drosophila S3 cells, BODIPY lipid droplet/cell ratio, laser cytometry; at 57.5 µM (top of the series); cells loaded with oleic acid
In short: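 Cells seeded at 5,000 per well were treated with compounds over a concentration series and loaded with oleic acid (400 uM, as added). Lipid droplet fluorescence (488 nm excitation, 500-530 nm channel) was read by laser-scanning cytometry and normalized to 20 uM Triacsin C.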

Q: With COC(=O)N1CCC2(CCCN(Cc3ccccc3OC)C2)CC1 as the compound, how does the activity change, negative = inhibition read?
A: -2.47%

Q: With Cc1noc(C)c1C(=O)N1CCC[C@@]2(CCN(Cc3ccccc3)C2)C1 as the compound, how does the activity change, negative = inhibition read?
A: 2.65%

Q: With O=S(=O)(c1ccccc1)N1CCC2(CCCN(c3ncccn3)C2)CC1 as the compound, how does the activity change, negative = inhibition read?
A: 7.3%

Q: Which activity change, negative = inhibition does the source give for COc1ccc(NC(=O)N2CCCC3(CCNCC3)C2)cc1 here?
A: 4.28%

Q: For COc1ccc(NC(=O)N2CC3(CCN(C(C)=O)CC3)C2)cc1, which activity change, negative = inhibition is on record?
A: 3.83%

Q: With CC(=O)N1CCC2(CC1)CN(c1ccccc1)C2 as the compound, how does the activity change, negative = inhibition read?
A: 6.65%

Q: With COc1ccccc1CN1CC[C@@]2(CCCN(C(=O)c3cccn3C)C2)C1 as the compound, how does the activity change, negative = inhibition read?
A: 3.67%

Q: For Cn1cccc1C(=O)N1CCC[C@@]2(CCN(Cc3cc(C(F)(F)F)cc(C(F)(F)F)c3)C2)C1, which activity change, negative = inhibition is on record?
A: -3.99%

Q: For COc1ccccc1CN1CC[C@@]2(CCCN(C(C)=O)C2)C1, which activity change, negative = inhibition is on record?
A: 0.807%

Q: Which activity change, negative = inhibition does the source give for COc1ccccc1CN1CC[C@@]2(CCCN(S(C)(=O)=O)C2)C1 here?
A: 4.56%

Q: With O=C(c1csnn1)N1CCC2(CC1)CN(c1ccccc1)C2 as the compound, how does the activity change, negative = inhibition read?
A: 4.49%

Q: Which activity change, negative = inhibition does the source give for COc1ccc(NC(=O)N2CC[C@@]3(CCCN(C(=O)c4cnccn4)C3)C2)cc1 here?
A: 4.73%

Q: Which activity change, negative = inhibition does the source give for CC(C)CN1CC[C@@]2(CCCN(C(=O)c3csnn3)C2)C1 here?
A: 1.65%

Q: Which activity change, negative = inhibition does the source give for CC(=O)N1CCC2(CC1)CCN(C(=O)Nc1cccc(F)c1)CC2 here?
A: 3%

Q: For O=C(c1cnccn1)N1CCC2(CCCN(c3ccccc3)C2)CC1, which activity change, negative = inhibition is on record?
A: 4.73%

Q: Which activity change, negative = inhibition does the source give for O=C(c1ccncc1)N1CCC2(CC1)CCN(C(c1ccccc1)c1ccccc1)CC2 here?
A: 2.53%

Q: With COCC(=O)N1CCC[C@@]2(CCN(C(=O)Nc3cccc(F)c3)C2)C1 as the compound, how does the activity change, negative = inhibition read?
A: 2.12%

Q: With CC(C)NC(=O)N1CCCC2(CCN(C(=O)c3cccc(F)c3)CC2)C1 as the compound, how does the activity change, negative = inhibition read?
A: 3.5%

Q: For COc1ccccc1CN1CCC2(CC1)CCN(C(C)=O)CC2, which activity change, negative = inhibition is on record?
A: 0.897%

Q: With N#Cc1ccc(CN2CCCC3(CCN(C(=O)c4cccc(F)c4)CC3)C2)cc1 as the compound, how does the activity change, negative = inhibition read?
A: 2.12%

Q: With O=C(c1ccco1)N1CCC2(CC1)CN(C(c1ccccc1)c1ccccc1)C2 as the compound, how does the activity change, negative = inhibition read?
A: 2.1%

Q: For CS(=O)(=O)N1CCC2(CC1)CN(Cc1cc(C(F)(F)F)cc(C(F)(F)F)c1)C2, which activity change, negative = inhibition is on record?
A: 2.23%

— PubChem BioAssay (NCATS)
